These results are taken from PubChem BioAssay.

Where “and” joins values, the source holds several entries; their conditions need not be identical. Equal entries are not always repeated. Calls of active or inactive are those of the source.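 How the source made its calls: active means compounds whose cell count with miR-34 switched on is under 0.7 times the count with it off; inactive means the rest.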

A short description of one assay: sensitizers of A549 cells to miR-34 induction, primary screen, imaging, A549 dox-inducible miR-34, nuclei and caspase counts (AID 1347080). Further: test concentration not given here. Conditions: A549 miR-34 inducible, Hoechst nuclei count, 48 h; stronger effect = lower value; cell number ratio, induced over uninduced.
In the case of `CC(CNC(=O)c1cccnc1)NC(=O)c1cccnc1` (stereo not drawn), the fold change is 0.92 (inactive).

In the case of `CCOC(=O)C(CCc1ccccc1)NC1CSC(c2cccs2)CN(CC(=O)O)C1=O` (stereo not drawn), the fold change was 1.05 (inactive).

Consider `CNc1nc(Nc2cnn(C3CCN(C4COC4)CC3F)c2Cl)ncc1C(F)(F)F` (stereo not drawn), for which the fold change is 0.967 (inactive).

Take `C=C1CCC(O)CC1=CC=C1CCC[C@]2(C)C(C(C)C=CC(C)C(C)C)CC[C@@H]12` (stereo partly drawn): the fold change was 0.949 (inactive).

On to `O=C(C=Cc1cccc(S(=O)(=O)Nc2ccccc2)c1)NO`, for which the fold change is 0.967 (inactive).

In the case of `CCN1C(=CC(C)=O)Sc2ccc(OC)cc21`, the fold change was 0.889 (inactive).

In the case of `CC1C[C@@H]2[C@@H](C(O)C[C@@]3(C)[C@H]2CC[C@@]3(O)C(=O)CO)[C@@]2(C)C=CC(=O)C=C12` (stereo partly drawn), the fold change was 0.787 (inactive).

In the case of `Cc1onc(-c2ccccc2Cl)c1C(=O)NC1C(=O)N2C(C(=O)O)C(C)(C)S[C@@H]12` (stereo partly drawn), the fold change was 0.964 (inactive).

For the molecule `CC(CCC(=O)O)C1CC[C@H]2[C@@H]3CC[C@@H]4CC(O)CC[C@]4(C)[C@H]3CC[C@]12C` (stereo partly drawn), the fold change is 0.884 (inactive).

For `CC(=O)O[C@@]1(C(C)=O)CC[C@H]2[C@@H]3CCC4=CC(=O)CCC4=C3C(c3ccc(N(C)C)cc3)C[C@@]21C` (stereo partly drawn), the fold change was 1.04 (inactive).

Take `CC1(C)S[C@@H]2C(NC(=O)Cc3ccccc3)C(=O)N2C1C(=O)O` (stereo partly drawn): the fold change was 0.875 (inactive).

For the molecule `O=C1c2ccc(Nc3ccc(F)cc3F)cc2CCc2ccc(OCC(O)CO)cc21` (stereo not drawn), the fold change is 0.924 (inactive).

Consider `COc1cc2ncnc(Sc3nnc(C)s3)c2cc1OC`, for which the fold change was 0.954 (inactive).

As to `CC(C)(F)CC(NC(c1ccc(-c2ccc(S(C)(=O)=O)cc2)cc1)C(F)(F)F)C(=O)NC1(C#N)CC1` (stereo not drawn), the fold change was 0.826 (inactive).

In the case of `CC(NC(=O)C(C#N)=Cc1cccc(Br)n1)c1ccccc1` (stereo not drawn), the fold change was 1.21 (inactive).

For `COc1cccc2c1C(=O)c1c(O)c3c(c(O)c1C2=O)C[C@@](O)(C(C)=O)CC3O[C@H]1CC(N)C(O)C(C)O1` (stereo partly drawn), the fold change is 0.959 (inactive).

Regarding `COc1cc(C=CC(=O)N2CCN(CC(=O)N3CCCC3)CC2)cc(OC)c1OC`, the fold change is 0.989 (inactive).

Regarding `CC(C)(O)CCC(O)[C@](C)(O)C1CC[C@@]2(O)C3=CC(=O)[C@@H]4CC(O)C(O)C[C@]4(C)[C@@H]3CC[C@]12C` (stereo partly drawn), the fold change was 0.992 (inactive).

Consider `O=C(O)c1cc(I)ccc1NC(=O)C(Cc1ccccc1)NCc1ccccc1` (stereo not drawn), for which the fold change is 0.835 (inactive).

As for `COC(c1ccccc1)(c1ccccc1)C(Oc1nc(C)cc(C)n1)C(=O)O` (stereo not drawn), the fold change is 0.951 (inactive).

`CC1(C)O[C@H]2CC(=O)OC[C@]23[C@H]2CC[C@@]4(C)C(c5ccoc5)OC(=O)C5O[C@]54[C@@]2(C)C(=O)C[C@@H]13` (stereo partly drawn): the fold change is 0.854 (inactive).

With `C=CC[N+]1(C2C[C@H]3[C@@H]4CC[C@H]5CC(O)C(N6CCOCC6)C[C@]5(C)[C@@H]4CC[C@]3(C)C2OC(C)=O)CCCC1` (stereo partly drawn), the fold change was 0.951 (inactive).

As for `CC1C(NC(=O)C(=NOC(C)(C)C(=O)O)c2csc(N)n2)C(=O)N1S(=O)(=O)O` (stereo not drawn), the fold change was 0.929 (inactive).

Turning to `Cc1c(O)cccc1C(=O)NC(CSc1ccccc1)C(O)CN1C[C@H]2CCCC[C@H]2CC1C(=O)NC(C)(C)C` (stereo partly drawn), the fold change was 0.999 (inactive).

With `CC1(C)C=C(CN2CC(=Cc3ccc(F)cc3)C(=O)C(=Cc3ccc(F)cc3)C2)C(C)(C)N1O`, the fold change is 0.876 (inactive).

Take `CC1CNc2c(cccc2S(=O)(=O)N[C@@H](CCCN=C(N)N)C(=O)N2CCC(C)CC2C(=O)O)C1` (stereo partly drawn): the fold change is 0.97 (inactive).

For the molecule `CN(C)C(=O)Nc1cccc(-c2ccc(N(C)C)cc2)c1`, the fold change was 0.935 (inactive).

On to `CCC1C(=O)N(C)c2cnc(Nc3ccc(C(=O)NC4CCN(C)CC4)cc3OC)nc2N1C1CCCC1` (stereo not drawn), for which the fold change was 1.18 (inactive).

In the case of `CCC(C)C(=O)OC1CC(O)C=C2C=CC(C)C(CCC(O)CC(O)CC(=O)O)[C@H]21` (stereo partly drawn), the fold change was 0.937 (inactive).

For `O=[N+]([O-])c1cn2c(n1)OCC(OCc1ccc(OC(F)(F)F)cc1)C2` (stereo not drawn), the fold change was 0.949 (inactive).

With `CC1OC(O)C(O)C(O)C1O` (stereo not drawn), the fold change is 0.984 (inactive).

As to `CC1CC(=O)NN=C1c1ccc(NN=C(C#N)C#N)cc1` (stereo not drawn), the fold change is 0.851 (inactive).

`O=c1ncccn1C1OC(CO)C(O)C1O` (stereo not drawn): the fold change is 0.912 (inactive).

`Cc1nc(Nc2n[nH]c3c2CN(C(=O)NC(CN(C)C)c2ccccc2)C3(C)C)c2sccc2n1` (stereo not drawn): the fold change is 1.06 (inactive).

Consider `C=C1C(=O)OC2C=C(C)CCC=C(C)CCC12` (stereo not drawn), for which the fold change was 0.92 (inactive).

In the case of `CCOC(=O)c1ccc(N2NC(=O)C(=Cc3ccc([N+](=O)[O-])o3)C2=O)cc1`, the fold change was 0.912 (inactive).

`CC(C=CC1=C(C)CCCC1(C)C)=CC=CC(C)=CC(=O)O`: the fold change is 0.957 (inactive) and 0.887 (inactive).

Take `COc1ccc(CCc2nc3cc(-c4c(C)noc4C)ccc3n2CC(C)N2CCOCC2)cc1Cl` (stereo not drawn): the fold change was 0.88 (inactive).

Regarding `O=C(CCCS)NC1CCN(C(=O)COc2ccc(Cl)cc2Cl)CC1`, the fold change is 0.885 (inactive).

The same assay, now with this note: A549 miR-34 inducible, Hoechst nuclei count, 48 h; measured here: relative caspase fold change +Dox/-Dox.
Consider `CC(CNC(=O)c1cccnc1)NC(=O)c1cccnc1` (stereo not drawn), for which the fold change was determined as 1.03.

Consider `CCOC(=O)C(CCc1ccccc1)NC1CSC(c2cccs2)CN(CC(=O)O)C1=O` (stereo not drawn), for which the fold change is 0.5.

Take `CNc1nc(Nc2cnn(C3CCN(C4COC4)CC3F)c2Cl)ncc1C(F)(F)F` (stereo not drawn): the fold change was found to be 0.45.

With `C=C1CCC(O)CC1=CC=C1CCC[C@]2(C)C(C(C)C=CC(C)C(C)C)CC[C@@H]12` (stereo partly drawn), the fold change was 0.581.

Regarding `O=C(C=Cc1cccc(S(=O)(=O)Nc2ccccc2)c1)NO`, the fold change is 0.71.

As for `CCN1C(=CC(C)=O)Sc2ccc(OC)cc21`, the fold change stood at 0.354.

For `CC1C[C@@H]2[C@@H](C(O)C[C@@]3(C)[C@H]2CC[C@@]3(O)C(=O)CO)[C@@]2(C)C=CC(=O)C=C12` (stereo partly drawn), the fold change amounted to 1.42.

With `Cc1onc(-c2ccccc2Cl)c1C(=O)NC1C(=O)N2C(C(=O)O)C(C)(C)S[C@@H]12` (stereo partly drawn), the fold change is 0.778.

Regarding `CC(CCC(=O)O)C1CC[C@H]2[C@@H]3CC[C@@H]4CC(O)CC[C@]4(C)[C@H]3CC[C@]12C` (stereo partly drawn), the fold change worked out at 1.13.

Turning to `CC(=O)O[C@@]1(C(C)=O)CC[C@H]2[C@@H]3CCC4=CC(=O)CCC4=C3C(c3ccc(N(C)C)cc3)C[C@@]21C` (stereo partly drawn), the fold change was 0.797.

For `CC1(C)S[C@@H]2C(NC(=O)Cc3ccccc3)C(=O)N2C1C(=O)O` (stereo partly drawn), the fold change was determined as 0.906.

Turning to `O=C1c2ccc(Nc3ccc(F)cc3F)cc2CCc2ccc(OCC(O)CO)cc21` (stereo not drawn), the fold change was determined as 0.413.

As for `COc1cc2ncnc(Sc3nnc(C)s3)c2cc1OC`, the fold change is 0.244.

In the case of `CC(C)(F)CC(NC(c1ccc(-c2ccc(S(C)(=O)=O)cc2)cc1)C(F)(F)F)C(=O)NC1(C#N)CC1` (stereo not drawn), the fold change was found to be 0.999.

As to `CC(NC(=O)C(C#N)=Cc1cccc(Br)n1)c1ccccc1` (stereo not drawn), the fold change was found to be 0.817.

For `COc1cccc2c1C(=O)c1c(O)c3c(c(O)c1C2=O)C[C@@](O)(C(C)=O)CC3O[C@H]1CC(N)C(O)C(C)O1` (stereo partly drawn), the fold change worked out at 0.948.

Consider `COc1cc(C=CC(=O)N2CCN(CC(=O)N3CCCC3)CC2)cc(OC)c1OC`, for which the fold change turned out to be 0.412.

With `CC(C)(O)CCC(O)[C@](C)(O)C1CC[C@@]2(O)C3=CC(=O)[C@@H]4CC(O)C(O)C[C@]4(C)[C@@H]3CC[C@]12C` (stereo partly drawn), the fold change came out at 0.932.

In the case of `O=C(O)c1cc(I)ccc1NC(=O)C(Cc1ccccc1)NCc1ccccc1` (stereo not drawn), the fold change was determined as 0.632.

Consider `COC(c1ccccc1)(c1ccccc1)C(Oc1nc(C)cc(C)n1)C(=O)O` (stereo not drawn), for which the fold change was determined as 0.955.

As to `CC1(C)O[C@H]2CC(=O)OC[C@]23[C@H]2CC[C@@]4(C)C(c5ccoc5)OC(=O)C5O[C@]54[C@@]2(C)C(=O)C[C@@H]13` (stereo partly drawn), the fold change is 0.906.

`C=CC[N+]1(C2C[C@H]3[C@@H]4CC[C@H]5CC(O)C(N6CCOCC6)C[C@]5(C)[C@@H]4CC[C@]3(C)C2OC(C)=O)CCCC1` (stereo partly drawn): the fold change was found to be 0.974.

As to `CC1C(NC(=O)C(=NOC(C)(C)C(=O)O)c2csc(N)n2)C(=O)N1S(=O)(=O)O` (stereo not drawn), the fold change is 0.823.

`Cc1c(O)cccc1C(=O)NC(CSc1ccccc1)C(O)CN1C[C@H]2CCCC[C@H]2CC1C(=O)NC(C)(C)C` (stereo partly drawn): the fold change was 0.485.

On to `CC1(C)C=C(CN2CC(=Cc3ccc(F)cc3)C(=O)C(=Cc3ccc(F)cc3)C2)C(C)(C)N1O`, for which the fold change was found to be 0.446.

For `CC1CNc2c(cccc2S(=O)(=O)N[C@@H](CCCN=C(N)N)C(=O)N2CCC(C)CC2C(=O)O)C1` (stereo partly drawn), the fold change worked out at 0.669.

Take `CN(C)C(=O)Nc1cccc(-c2ccc(N(C)C)cc2)c1`: the fold change stood at 0.582.

In the case of `CCC1C(=O)N(C)c2cnc(Nc3ccc(C(=O)NC4CCN(C)CC4)cc3OC)nc2N1C1CCCC1` (stereo not drawn), the fold change was 0.761.

Turning to `CCC(C)C(=O)OC1CC(O)C=C2C=CC(C)C(CCC(O)CC(O)CC(=O)O)[C@H]21` (stereo partly drawn), the fold change came out at 0.958.

`O=[N+]([O-])c1cn2c(n1)OCC(OCc1ccc(OC(F)(F)F)cc1)C2` (stereo not drawn): the fold change is 0.871.

With `CC1OC(O)C(O)C(O)C1O` (stereo not drawn), the fold change was 1.

Take `CC1CC(=O)NN=C1c1ccc(NN=C(C#N)C#N)cc1` (stereo not drawn): the fold change came out at 1.15.

On to `O=c1ncccn1C1OC(CO)C(O)C1O` (stereo not drawn), for which the fold change was found to be 0.461.

`Cc1nc(Nc2n[nH]c3c2CN(C(=O)NC(CN(C)C)c2ccccc2)C3(C)C)c2sccc2n1` (stereo not drawn): the fold change was 0.274.

As to `C=C1C(=O)OC2C=C(C)CCC=C(C)CCC12` (stereo not drawn), the fold change was determined as 0.847.

With `CCOC(=O)c1ccc(N2NC(=O)C(=Cc3ccc([N+](=O)[O-])o3)C2=O)cc1`, the fold change worked out at 0.455.

Consider `CC(C=CC1=C(C)CCCC1(C)C)=CC=CC(C)=CC(=O)O`, for which the fold change is 0.963 and 0.861.

Consider `COc1ccc(CCc2nc3cc(-c4c(C)noc4C)ccc3n2CC(C)N2CCOCC2)cc1Cl` (stereo not drawn), for which the fold change turned out to be 0.277.

As for `O=C(CCCS)NC1CCN(C(=O)COc2ccc(Cl)cc2Cl)CC1`, the fold change is 0.313.
